Laboratory results taken from PubChem BioAssay (NCI).
The panel holds about 79,000 compounds, 15% with a hit somewhere; the sample as a whole holds those more often. Activity calls are given as the source filed them. Rule as the data show it: active = growth inhibition above about 70%; inactive = the rest.

Experiments:
[1] = NCI Yeast Anticancer Drug Screen. Data for the rad52 strain (AID 147);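 also: 0% = growth of vehicle-treated control cultures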; conditions: S. cerevisiae rad52 mutant growth inhibition, active compounds read high
Summary of the method: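 Inhibition of yeast growth, referenced to vehicle controls, was the measured output for a strain with defective DNA damage repair.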

[2] = NCI Yeast Anticancer Drug Screen. Data for the wt1 strain (AID 149);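 also: 0% = growth of vehicle-treated wt1 cultures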; conditions: S. cerevisiae wt1 strain (SPY 50644) growth inhibition, active compounds read high
Summary of the method: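 Yeast wt1 strain exposed to compounds; growth inhibition measured relative to vehicle-treated controls.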

[3] = NCI Yeast Anticancer Drug Screen. Data for the rad50EPP+ strain (AID 151);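 also: 0% = growth of vehicle-treated control cultures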; conditions: S. cerevisiae rad50 mutant strain, active compounds read high
Summary of the method: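 Genetically defined yeast (rad50EPP+, DNA damage repair alteration) is grown with compound, and inhibition of growth is expressed relative to vehicle-treated controls.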

[4] = NCI Yeast Anticancer Drug Screen. Data for the rad50 strain (AID 155);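 also: 0% = growth of vehicle-only cultures of the same strain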; conditions: S. cerevisiae rad50 strain growth inhibition, active compounds read high
Summary of the method: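 Yeast carrying a defined DNA repair defect were exposed to test compounds, and growth was compared with vehicle-treated controls to give percent inhibition.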

[5] = NCI Yeast Anticancer Drug Screen. Data for the mec2-1 strain (AID 157); conditions: S. cerevisiae mec2-1 strain, active compounds read high
Summary of the method: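 Each compound was tested on mec2-1 yeast, a strain altered in DNA damage repair or cell cycle control. Growth inhibition is reported relative to vehicle.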

[6] = NCI Yeast Anticancer Drug Screen. Data for the rad14 strain (AID 159);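 also: 0% = growth of vehicle-treated control cultures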; conditions: S. cerevisiae rad14 strain growth inhibition, active compounds read high
Summary of the method: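 Yeast cells carrying a defined DNA-repair defect were exposed to compounds, and growth inhibition was calculated relative to vehicle-treated control cultures.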

[7] = NCI Yeast Anticancer Drug Screen. Data for the sgs1 mgt1 strain (AID 161);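 also: 0% = growth of cultures given vehicle only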; conditions: S. cerevisiae sgs1 mgt1 strain, active compounds read high
Summary of the method: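 Test agents were incubated with a DNA-repair-mutant yeast strain. Growth was then read and compared against vehicle-treated controls.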

[8] = NCI Yeast Anticancer Drug Screen. Data for the CLN2oe strain (AID 163);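 also: 0% = growth of vehicle-only control cultures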; conditions: S. cerevisiae CLN2oe strain, active compounds read high
Summary of the method: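 First, the altered yeast strain was treated with each compound; second, its growth was measured; finally, inhibition was derived by comparison with vehicle controls.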

[9] = NCI Yeast Anticancer Drug Screen. Data for the cln2 rad14 strain (AID 165);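 also: 0% = growth equal to vehicle treated cultures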; conditions: S. cerevisiae cln2 rad14 strain, active compounds read high
Summary of the method: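 Test compounds were added to cln2 rad14 yeast cultures; inhibition of growth was then determined by comparison with vehicle treatment.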

[10] = NCI Yeast Anticancer Drug Screen. Data for the bub3 strain (AID 167); conditions: S. cerevisiae bub3 mutant strain, active compounds read high
Summary of the method: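 Compounds were applied to a genetically altered yeast strain carrying a cell-cycle control defect. Growth inhibition was scored against vehicle-treated controls.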

[11] = NCI Yeast Anticancer Drug Screen. Data for the wt2 strain (AID 169);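 also: 0% = growth of vehicle-treated yeast cultures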; conditions: S. cerevisiae wt2 strain growth inhibition, active compounds read high
Summary of the method: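 The panel's yeast strains carry defined changes in DNA repair or cell cycle genes. Each strain is grown with compound, and growth loss is scored relative to vehicle.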

[12] = NCI Yeast Anticancer Drug Screen. Data for the mlh1 strain (AID 171);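 also: 0% = growth of vehicle-treated control cultures of the same strain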; conditions: S. cerevisiae mlh1 strain growth inhibition, active compounds read high
Summary of the method: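 Inhibition values reflect reduced yeast growth in the presence of compound, referenced to vehicle controls, using a strain chosen for its alteration in DNA repair or cell cycle control.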

[13] = NCI Yeast Anticancer Drug Screen. Data for the sgs1 strain (AID 173);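 also: 0% = growth of vehicle-only control cultures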; conditions: S. cerevisiae sgs1 mutant, active compounds read high
Summary of the method: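 Vehicle-treated cultures served as reference for growth inhibition of a yeast strain altered in DNA damage repair or cell cycle control after compound exposure.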

[14] = NCI Yeast Anticancer Drug Screen. Data for the mlh1 rad18 strain (AID 175); conditions: S. cerevisiae mlh1 rad18 strain growth inhibition, active compounds read high
Summary of the method: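 Inhibition values reflect reduced growth of mutant yeast versus vehicle-treated controls following compound exposure; the mutations affect DNA damage repair.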

[15] = NCI Yeast Anticancer Drug Screen. Data for the rad18 strain (AID 177); conditions: S. cerevisiae rad18 mutant growth inhibition, active compounds read high
Summary of the method: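 Steps: expose repair-mutant yeast to compound; measure growth; express as inhibition relative to vehicle control.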

[16] = at 5.0 µM (retest, dose inferred, filed as 0.5)
[17] = at 50.0 µM (retest, dose inferred, filed as 5.0)

Measured: growth inhibition

CCOC(=O)C1=C(C)NC(C)=C(C(=O)OCC)C1c1ccc(Cl)cc1
active: [1]; at 11.0 µM 92% | [1]; at 33.0 µM 78% | [1]; at 100.0 µM 92% | [2]; at 100.0 µM 94% | [4]; [16] 98% | [4]; at 11.0 µM 93% | [4]; at 33.0 µM 88% | [4]; [17] 100% | [4]; at 50.0 µM 90.2% | [4]; at 100.0 µM 89% | [5]; [16] 99% | [5]; at 11.0 µM 70% | [5]; at 33.0 µM 70% | [5]; [17] 99% | [5]; at 50.0 µM 91.5% | [5]; at 100.0 µM 92% | [6]; at 11.0 µM 85% | [6]; at 33.0 µM 82% | [6]; at 100.0 µM 93% | [7]; [17] 98% | [8]; at 33.0 µM 83% | [8]; at 100.0 µM 88% | [9]; [17] 98% | [10]; at 11.0 µM 85% | [10]; at 33.0 µM 81% | [10]; [17] 98% | [10]; at 100.0 µM 93% | [11]; at 11.0 µM 74% | [11]; at 33.0 µM 85% | [11]; at 100.0 µM 96% | [12]; at 33.0 µM 84% | [12]; at 100.0 µM 92% | [13]; at 11.0 µM 73% | [13]; at 33.0 µM 89% | [13]; at 100.0 µM 95% | [14]; [16] 100% | [14]; [17] 100% | [14]; at 50.0 µM 90.2% | [15]; at 11.0 µM 93% | [15]; at 33.0 µM 89% | [15]; at 100.0 µM 92%
inactive: [1]; at 1.2 µM -13% | [1]; at 3.7 µM 6% | [2]; at 1.2 µM -23% | [2]; at 3.7 µM -10% | [2]; at 11.0 µM 33% | [2]; at 33.0 µM 60% | [3]; at 1.2 µM 6% | [3]; at 3.7 µM 4% | [3]; at 11.0 µM 16% | [3]; at 33.0 µM 0% | [3]; at 100.0 µM -8% | [4]; at 1.2 µM 14% | [4]; at 3.7 µM 35% | [5]; at 1.2 µM -9% | [5]; at 3.7 µM -5% | [6]; at 1.2 µM -14% | [6]; at 3.7 µM -6% | [7]; [16] -1% | [8]; at 1.2 µM -4% | [8]; at 3.7 µM -10% | [8]; at 11.0 µM 49% | [9]; [16] 27% | [10]; at 1.2 µM 20% | [10]; at 3.7 µM 44% | [10]; [16] 47% | [11]; at 1.2 µM -3% | [11]; at 3.7 µM -10% | [12]; at 1.2 µM -27% | [12]; at 3.7 µM -9% | [12]; at 11.0 µM 44% | [13]; at 1.2 µM 13% | [13]; at 3.7 µM 19% | [15]; at 1.2 µM 4% | [15]; at 3.7 µM 14%

CC(=O)c1ccc(NCN2C(=O)c3ccccc3C2=O)cc1
inactive: [1]; at 1.2 µM -31% | [1]; at 3.7 µM -8% | [1]; at 11.0 µM 28% | [2]; at 1.2 µM -51% | [2]; at 3.7 µM -41% | [2]; at 11.0 µM -36% | [2]; at 33.0 µM 66% | [3]; at 1.2 µM -17% | [3]; at 3.7 µM -32% | [3]; at 11.0 µM 6% | [4]; at 1.2 µM -20% | [4]; at 3.7 µM -12% | [4]; [16] 42% | [4]; at 11.0 µM 55% | [5]; at 1.2 µM -8% | [5]; at 3.7 µM -30% | [5]; [16] 51% | [5]; at 11.0 µM 16% | [6]; at 1.2 µM -50% | [6]; at 3.7 µM -39% | [6]; at 11.0 µM -19% | [6]; at 33.0 µM 66% | [7]; [16] 7% | [7]; [17] 25% | [8]; at 1.2 µM -19% | [8]; at 3.7 µM -32% | [8]; at 11.0 µM -31% | [8]; at 33.0 µM 53% | [9]; [16] 48% | [9]; [17] 35% | [10]; at 1.2 µM -15% | [10]; at 3.7 µM -2% | [10]; [16] 34% | [10]; at 11.0 µM 22% | [10]; [17] 42% | [11]; at 1.2 µM -49% | [11]; at 3.7 µM -36% | [11]; at 11.0 µM -15% | [11]; at 33.0 µM 64% | [12]; at 1.2 µM -44% | [12]; at 3.7 µM -48% | [12]; at 11.0 µM 6% | [12]; at 33.0 µM 68% | [13]; at 1.2 µM -25% | [13]; at 3.7 µM -28% | [13]; at 11.0 µM -13% | [14]; [16] 36% | [15]; at 1.2 µM -36% | [15]; at 3.7 µM -21% | [15]; at 11.0 µM 47%
active: [1]; at 33.0 µM 84% | [1]; at 100.0 µM 92% | [2]; at 100.0 µM 89% | [3]; at 33.0 µM 70% | [3]; at 100.0 µM 90% | [4]; at 33.0 µM 85% | [4]; [17] 99% | [4]; at 50.0 µM 82.7% | [4]; at 100.0 µM 89% | [5]; at 33.0 µM 81% | [5]; [17] 99% | [5]; at 50.0 µM 84.5% | [5]; at 100.0 µM 91% | [6]; at 100.0 µM 93% | [8]; at 100.0 µM 82% | [10]; at 33.0 µM 79% | [10]; at 100.0 µM 91% | [11]; at 100.0 µM 89% | [12]; at 100.0 µM 83% | [13]; at 33.0 µM 73% | [13]; at 100.0 µM 86% | [14]; [17] 99% | [14]; at 50.0 µM 85.8% | [15]; at 33.0 µM 90% | [15]; at 100.0 µM 92%

O=c1[nH]cc(F)c(=O)[nH]1
active: [1]; at 33.0 µM 71% | [1]; at 100.0 µM 88% | [3]; at 11.0 µM 73% | [3]; at 33.0 µM 92% | [3]; at 100.0 µM 96% | [4]; at 33.0 µM 77% | [4]; [17] 89% | [4]; at 50.0 µM 93.2% | [4]; at 100.0 µM 91% | [5]; [17] 96% | [6]; at 100.0 µM 77% | [7]; [17] 95% | [9]; [17] 73% | [10]; [17] 81% | [11]; at 33.0 µM 86% | [11]; at 100.0 µM 95% | [12]; at 33.0 µM 72% | [12]; at 100.0 µM 93% | [13]; at 11.0 µM 79% | [13]; at 33.0 µM 92% | [13]; at 100.0 µM 96% | [14]; [17] 86% | [14]; at 50.0 µM 89.2% | [15]; at 100.0 µM 86%
inactive: [1]; at 1.2 µM 2% | [1]; at 3.7 µM 14% | [1]; at 11.0 µM 39% | [3]; at 1.2 µM 4% | [3]; at 3.7 µM 31% | [4]; at 1.2 µM 2% | [4]; at 3.7 µM 17% | [4]; [16] 26% | [4]; at 11.0 µM 43% | [5]; at 1.2 µM 11% | [5]; at 3.7 µM 12% | [5]; [16] 26% | [5]; at 11.0 µM 14% | [5]; at 33.0 µM 14% | [5]; at 50.0 µM 53.7% | [5]; at 100.0 µM 9% | [6]; at 1.2 µM 1% | [6]; at 3.7 µM 10% | [6]; at 11.0 µM 17% | [6]; at 33.0 µM 54% | [7]; [16] 53% | [7]; at 50.0 µM 49.6% | [8]; at 1.2 µM 21% | [8]; at 3.7 µM 23% | [8]; at 11.0 µM 21% | [8]; at 33.0 µM 19% | [8]; at 100.0 µM 18% | [9]; [16] 17% | [9]; at 50.0 µM 66.7% | [10]; at 1.2 µM 6% | [10]; at 3.7 µM 7% | [10]; [16] 2% | [10]; at 11.0 µM 5% | [10]; at 33.0 µM 19% | [10]; at 50.0 µM 44.6% | [10]; at 100.0 µM 3% | [11]; at 1.2 µM 1% | [11]; at 3.7 µM 17% | [11]; at 11.0 µM 58% | [12]; at 1.2 µM 4% | [12]; at 3.7 µM 8% | [12]; at 11.0 µM 23% | [13]; at 1.2 µM 10% | [13]; at 3.7 µM 44% | [14]; [16] 16% | [15]; at 1.2 µM 0% | [15]; at 3.7 µM 10% | [15]; at 11.0 µM 46% | [15]; at 33.0 µM 68%
